Assay results as given in PubChem BioAssay AID1053133 (Broad Institute, 2014).
The whole screen tested about 89,000 compounds, of which about 10 (0.01%) were called active. Inconclusive results (about 10%) are left out. No stated cut-off is given here; in the data, active means activity change below about -37% (passing the limit was not always enough); inconclusive means no clear call, values can overlap the other calls; tested in A549 cells. The list is a sample of the results.

Assay: blocks a specific stage of Vaccinia orthopoxvirus infection, primary screen, cell-based, single point (AID 1053133)
Conditions: Vaccinia-infected cells, mCherry/Venus stage reporter fluorescence, stronger effect = lower value, concentration not given here; activity change (Venus): measured here: Venus reporter, other viral stage

| Compound | activity change (Venus) | activity change (mCherry) |
| --- | --- | --- |
| O=C(C[C@H]1C=C[C@@H](NS(=O)(=O)c2ccc(F)cc2)[C@@H](CO)O1)NC1CCC1 | 1.04% | -4.64% (inactive) |
| COc1ccc2c3c(n(C)c2c1)[C@@H](CO)NCC31CCN(CC2CC2)CC1 | -18.9% | -27.4% (inactive) |
| O=C([C@@H]1[C@@H](CO)[C@@H]2Cn3c(ccc(C4=CCCC4)c3=O)[C@H]1N2C(=O)c1ccncc1)N1CCCCC1 | 16.9% | 10.1% (inactive) |
| C[C@@H]1CCCCO[C@H](CN(C)S(=O)(=O)c2cccs2)[C@H](C)CN([C@@H](C)CO)C(=O)c2cc(NC(=O)Nc3ccc4c(c3)OCO4)ccc2O1 | 8.44% | 9.35% (inactive) |
| COCC(=O)N1CC2(CN(C(=O)c3cccnc3)C2)c2c([nH]c3cc(OC)ccc23)[C@H]1CO | -0.352% | 2.73% (inactive) |
| Cc1ccccc1S(=O)(=O)N[C@@H]1CC[C@H](CCn2cc(-c3ccc(F)cc3)nn2)O[C@@H]1CO | -24.8% | -28.1% (inactive) |
| CO[C@@H]1CC[C@@H]2CCOc3c(C#N)cccc3C(=O)N(C)C[C@H](C)C(=O)N(C)C[C@H]1O2 | 8.81% | 14.4% (inactive) |
| C[C@@H]1CN([C@@H](C)CO)C(=O)c2cc(NC(=O)Cc3ccccc3)ccc2O[C@@H](C)CCCCO[C@H]1CN(C)C(=O)Nc1cccc2ccccc12 | 18.5% | 21.9% (inactive) |
| CN(C)CCCNC(=O)C[C@H]1CC[C@H]2[C@@H](COC[C@H](O)CN2CC2CCCCC2)O1 | 5.87% | 3.25% (inactive) |
| C[C@@H]1CCCCO[C@@H](CN(C)Cc2ccc3c(c2)OCO3)[C@H](C)CN([C@@H](C)CO)C(=O)c2cc(NS(C)(=O)=O)ccc2O1 | 5.91% | -0.705% (inactive) |
| COc1ccc2c3c(n(C)c2c1)[C@H](CO)N(CC1CCOCC1)CC31CCN(C(C)=O)CC1 | 11% | 17.4% (inactive) |
| CN(C)CC(=O)Nc1ccc2c(c1)[C@@H]1C[C@H](CC(=O)NCc3ccc(Cl)cc3)O[C@@H](CO)[C@@H]1O2 | 5.77% | -4.73% (inactive) |
| COc1ccc2c3c([nH]c2c1)[C@@H](CO)N(C(=O)c1ccc(F)cc1)CC31CCN(C(=O)Nc2ccc(F)cc2)CC1 | -2.47% | 1.1% (inactive) |
| C[C@H](CO)N1C[C@H](C)[C@H](CN(C)Cc2cccc(F)c2)Oc2ncc(C#CCN(C)C)cc2C1=O | -6.38% | -10.3% (inactive) |
| COc1ccc(S(=O)(=O)N[C@@H]2CC[C@@H](CC(=O)NCCc3ccccc3)O[C@@H]2CO)cc1 | -2.59% | 3.47% (inactive) |
| O=C(NCC[C@@H]1CC[C@@H](NS(=O)(=O)c2ccc(Cl)cc2)[C@@H](CO)O1)c1ccccc1F | -4.89% | -8.02% (inactive) |
| COc1ccc(S(=O)(=O)Nc2ccc3c(c2)C(=O)N([C@@H](C)CO)C[C@H](C)[C@@H](CN(C)C(=O)c2ccccc2)OCCCC[C@H](C)O3)cc1 | -18.1% | -21.6% (inactive) |
| CC(C)NC(=O)N1Cc2cc(C(=O)NCC(F)(F)F)nc(-c3cccc(-c4cc5ccccc5o4)c3)c2[C@@H]1CCO | -13.3% | -16.3% (inactive) |
| C[C@@H]1CN([C@@H](C)CO)C(=O)Cc2cc(NS(=O)(=O)c3cccs3)ccc2O[C@H]1CN(C)S(=O)(=O)c1ccc(F)cc1 | 4.55% | -5.12% (inactive) |

| Compound | activity change (Venus) | activity change (mCherry) |
| --- | --- | --- |
| CO[C@@H]1CN(C)C(=O)c2cc(NC(=O)C3CC3)ccc2OC[C@H](C)N(C(=O)CN(C)C)C[C@H]1C | -3.17% | -2.47% (inactive) |
| O=C(C[C@@H]1CC[C@H](NC(=O)Nc2ccc3c(c2)OCO3)[C@H](CO)O1)NCc1ccccc1 | 14.1% | 19.4% (inactive) |
| C=CCOC(=O)C1=C[C@@H](c2ccccc2)C[C@@H](OCc2ccc(CO)cc2)O1 | -3.63% | 2.64% (inactive) |
| O=C(C1CCCC1)N1CC(=O)N2[C@@H](CO)[C@@H](c3ccc(-c4cccnc4)cc3)[C@@H]2C1 | -4.04% | -5.69% (inactive) |
| Cc1ccccc1-c1cnc2c(c1)C(=O)N([C@H](C)CO)C[C@@H](C)[C@H](CN(C)C(=O)c1cccnc1)O2 | -1.16% | -1.67% (inactive) |
| CN(C)C(=O)c1ccc(-c2ccc(C3[C@H]4CNC[C@@H]3N4C(=O)Nc3cc(F)ccc3F)cc2)cc1 (some centres undefined) | 3.11% | 14.7% (inactive) |
| O=C(C1CCCCC1)N1CC2(C1)[C@H](c1ccccc1)[C@@H](CO)N2CCC(F)(F)F | -3.18% | -9.06% (inactive) |
| CC(=O)Nc1ccc2c(c1)C(=O)N(C)[C@H]1CC[C@@H](CC(=O)NCC3CC3)O[C@H]1CO2 | 11.1% | 7.92% (inactive) |
| CCC(=O)N(C)C[C@@H]1Oc2ncc(/C=C/c3ccccc3)cc2C(=O)N([C@@H](C)CO)C[C@H]1C | 1.22% | 12.1% (inactive) |
| O=C(O)C[C@H]1C=C[C@@H](NC(=O)Nc2cc(F)ccc2F)[C@@H](CO)O1 | 9.94% | 8.15% (inactive) |
| COCC(=O)N(C)C[C@H]1Oc2cc(C#C[C@@H](C)O)ccc2S(=O)(=O)N([C@@H](C)CO)C[C@@H]1C | -7.76% | 2.13% (inactive) |
| CCC(=O)N(C)C[C@@H]1Oc2cc(-c3ccc(C#N)cc3)ccc2S(=O)(=O)N([C@@H](C)CO)C[C@@H]1C | 0.0371% | -1.36% (inactive) |
| COc1ccc2c3c(n(C)c2c1)[C@@H](CO)N(S(C)(=O)=O)CC31CCN(C(=O)C2CCC2)CC1 | -12.1% | -2.22% (inactive) |
| CC(C)C#Cc1cnc2c(c1)C(=O)N([C@H](C)CO)C[C@H](C)[C@@H](CN(C)C(=O)Nc1cc(F)ccc1F)O2 | -6.46% | -3.74% (inactive) |
| COc1ccccc1NC(=O)N1C[C@@H](O)COC[C@H]2O[C@@H](CC(=O)NCc3ccccc3)CC[C@@H]21 | -3.27% | -5.93% (inactive) |
| Cc1cccc(-c2ccc([C@@H]3[C@H]4CN(C(=O)c5ccccc5)CC(=O)N4[C@H]3CO)cc2)c1 | -26.3% | -24.1% (inactive) |
| CCCN1C[C@H](C)[C@@H](OC)CN(C)C(=O)c2ccc(NC(=O)C3CCOCC3)cc2OC[C@@H]1C | 5.44% | 13.4% (inactive) |
| C[C@H]1CN([C@@H](C)CO)C(=O)CCCn2nncc2CO[C@@H]1CN(C)C(=O)Nc1ccc(N2CCN(C)CC2)cc1 | 3.05% | 3.06% (inactive) |
